Test results published in PubChem BioAssay (NCATS).
Results filed as inconclusive are left out. Entries that show only a call come without a potency. Values without a mark were called inactive. Activity calls are given as the source filed them. Calls follow the shape of the dose curve; as a rule, active = well fitted curve in the direction sought with a large enough effect; inconclusive = small, poorly fitted or top-dose-only effect, or another doubt; inactive = no such curve, though single readings can be large; an effect the other way counts as inactive or inconclusive.

Legend:
[1] = target: Rap guanine nucleotide exchange factor 3 (Homo sapiens) (UniProt O95398); assay: Confirmatory qHTS for antagonist of cAMP-regulated guanine nucleotide exchange factor 3 (EPAC1) (AID 1645880); conditions: EPAC1 Rap1B-BODIPY-GDP exchange, fluorescence; activity, negative = inhibition: at 115 µM (top of the series); also: nearly all actives have a fitted effect of over 55% in size; also: potency is read from the fitted curve at half-maximal effect
Method in brief: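 Nucleotide exchange uses 100 nM EPAC1, 250 nM RAP1B-BODIPY-GDP and 50 uM GDP, with compounds in a concentration-titration series. After 5 min at room temperature, fluorescence (480 nm ex/540 nm em) is read every 5 min for 30 min. Data are normalized to control ATA and DMSO.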

[2] = target: Rap guanine nucleotide exchange factor 3 (Homo sapiens) (UniProt O95398); assay: Confirmatory qHTS for agonist of cAMP-regulated guanine nucleotide exchange factor 3 (EPAC1) (AID 1645881);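 also: EPAC1 catalysed release of BODIPY-GDP from Rap1B seen as fluorescence loss; nearly all actives have a fitted effect of over 75% in size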
[3] = target: Rap guanine nucleotide exchange factor 3 (Homo sapiens) (UniProt O95398); assay: Counterscreen qHTS for antagonist of cAMP-regulated guanine nucleotide exchange factor 3 (EPAC1) (AID 1645888);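 also: fluorescence loss as bound BODIPY-GDP is released from Rap1B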
Method in brief: (§1)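 Rap1B–BODIPY-GDP (250 nM) with 50 uM GDP; compounds pin-transferred to 9.74 nM–152 uM final (activator) or from 7.32 nM upwards (inhibitor). Fluorescence Ex/Em 480/540 nm read at 5 and 30 min, then after adding cAMP or buffer, at room temperature.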

[4] = target: Rap guanine nucleotide exchange factor 3 (Homo sapiens) (UniProt O95398); assay: Counterscreen qHTS for agonist of cAMP-regulated guanine nucleotide exchange factor 3 (EPAC1) (AID 1645889); also: nearly all actives have a fitted effect of over 40% in size
Method in brief: as §1

[5] = target: Rap guanine nucleotide exchange factor 4 (Homo sapiens) (UniProt Q8WZA2); assay: Confirmatory qHTS for agonist of cAMP-regulated guanine nucleotide exchange factor 4 (EPAC2) (AID 1645884);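 also: nucleotide exchange releases bodipy-GDP from Rap1 and this lowers its fluorescence; nearly all actives have a fitted effect of over 65% in size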; also: potency is read from the fitted curve at half-maximal effect
[6] = target: Rap guanine nucleotide exchange factor 4 (Homo sapiens) (UniProt Q8WZA2); assay: Confirmatory qHTS for antagonist of cAMP-regulated guanine nucleotide exchange factor 4 (EPAC2) (AID 1645885); also: nearly all actives have a fitted effect of over 25% in size; also: potency is read from the fitted curve at half-maximal effect

Rap guanine nucleotide exchange factor 3 (Homo sapiens), sequence (O95398 whole entry, looked up): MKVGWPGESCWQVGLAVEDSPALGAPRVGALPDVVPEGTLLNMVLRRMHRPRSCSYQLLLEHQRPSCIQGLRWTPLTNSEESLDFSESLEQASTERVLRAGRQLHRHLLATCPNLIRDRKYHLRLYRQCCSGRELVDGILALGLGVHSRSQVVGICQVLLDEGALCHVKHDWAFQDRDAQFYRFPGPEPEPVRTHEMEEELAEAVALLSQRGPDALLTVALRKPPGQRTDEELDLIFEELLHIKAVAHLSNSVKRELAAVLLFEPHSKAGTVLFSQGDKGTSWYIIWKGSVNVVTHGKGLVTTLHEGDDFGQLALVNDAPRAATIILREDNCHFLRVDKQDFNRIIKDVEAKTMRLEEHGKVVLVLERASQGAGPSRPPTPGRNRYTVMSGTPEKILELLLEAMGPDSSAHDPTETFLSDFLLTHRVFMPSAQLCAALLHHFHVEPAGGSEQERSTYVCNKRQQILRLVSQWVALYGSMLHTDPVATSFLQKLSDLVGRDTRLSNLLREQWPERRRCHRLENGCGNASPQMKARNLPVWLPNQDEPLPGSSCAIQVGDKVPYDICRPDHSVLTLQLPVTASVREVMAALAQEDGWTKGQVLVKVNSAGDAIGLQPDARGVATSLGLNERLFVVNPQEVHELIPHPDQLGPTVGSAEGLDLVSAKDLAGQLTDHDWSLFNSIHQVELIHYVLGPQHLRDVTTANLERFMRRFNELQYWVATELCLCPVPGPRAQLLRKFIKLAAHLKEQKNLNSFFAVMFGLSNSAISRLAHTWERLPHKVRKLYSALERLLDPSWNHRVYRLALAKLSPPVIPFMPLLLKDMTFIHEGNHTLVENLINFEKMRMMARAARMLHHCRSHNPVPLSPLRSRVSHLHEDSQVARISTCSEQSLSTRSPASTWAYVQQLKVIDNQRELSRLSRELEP
Rap guanine nucleotide exchange factor 4 (Homo sapiens), sequence (Q8WZA2 whole entry, looked up): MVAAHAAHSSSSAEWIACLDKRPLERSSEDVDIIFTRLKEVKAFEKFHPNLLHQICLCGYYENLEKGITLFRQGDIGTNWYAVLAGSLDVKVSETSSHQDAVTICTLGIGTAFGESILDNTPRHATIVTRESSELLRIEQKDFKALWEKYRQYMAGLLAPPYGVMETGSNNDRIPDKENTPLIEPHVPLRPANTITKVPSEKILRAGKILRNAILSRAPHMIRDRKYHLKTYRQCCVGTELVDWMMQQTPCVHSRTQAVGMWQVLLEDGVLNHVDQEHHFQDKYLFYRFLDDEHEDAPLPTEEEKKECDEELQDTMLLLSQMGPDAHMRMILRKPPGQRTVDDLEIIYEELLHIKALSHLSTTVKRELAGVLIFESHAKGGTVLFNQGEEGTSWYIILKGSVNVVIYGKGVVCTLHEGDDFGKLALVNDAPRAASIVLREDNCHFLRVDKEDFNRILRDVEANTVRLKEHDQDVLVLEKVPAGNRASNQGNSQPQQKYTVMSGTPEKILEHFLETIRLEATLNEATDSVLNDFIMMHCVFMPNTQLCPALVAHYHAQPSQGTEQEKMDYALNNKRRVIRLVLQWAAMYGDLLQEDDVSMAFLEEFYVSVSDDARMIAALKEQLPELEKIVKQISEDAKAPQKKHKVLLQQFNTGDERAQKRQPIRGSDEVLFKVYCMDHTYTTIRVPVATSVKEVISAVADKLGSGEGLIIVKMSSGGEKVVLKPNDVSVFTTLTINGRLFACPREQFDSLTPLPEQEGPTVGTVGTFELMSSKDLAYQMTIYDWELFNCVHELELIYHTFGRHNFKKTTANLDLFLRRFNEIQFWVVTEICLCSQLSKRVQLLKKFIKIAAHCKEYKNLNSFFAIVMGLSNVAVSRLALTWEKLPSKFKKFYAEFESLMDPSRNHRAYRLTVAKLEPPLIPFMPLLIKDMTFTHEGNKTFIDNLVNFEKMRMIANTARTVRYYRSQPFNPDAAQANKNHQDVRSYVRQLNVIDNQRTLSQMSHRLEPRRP

In the case of `COc1ccc(C(=O)N(Cc2ccccc2)c2cccc(C)c2)cc1`, the Potency [1] is reported as “inactive”, the Potency [2] is reported as “inactive” and the Potency [3] is reported as “inactive”. The Potency [4] was “inactive”.
For `COC(=O)c1ccc2nc(-c3ccc(F)cc3)c(CC3CCCCC3)n2c1`, the Potency [1] was “inactive”, the Potency [2] was “inactive” and the activity change, negative = inhibition [3] was -8.86% [at 30.8 µM]. It also gave an activation [4] of 6.82% [at 30.8 µM].
In the case of `COc1ccc(-c2ccc(CCC(=O)O)n2-c2ccc(Cl)cc2C)cc1`, the Potency [1] is reported as “inactive”, the Potency [2] is reported as “inactive” and the Potency [3] is reported as “inactive”. The Potency [4] was “inactive”.
`COC(=O)c1ccc2nc(-c3ccc(OC)c(OC)c3)c(CC3CCCCC3)n2c1` was tested, and the Potency [1] was “inactive”, the Potency [2] was “inactive” and the Potency [3] was “inactive”. The Potency [4] was “inactive”.
`C=CCOc1ccc(/C=N/NC(C)=O)cc1OCC` was tested, and the Potency [1] was “inactive”, the Potency [2] was “inactive” and the Potency [3] was “inactive”. For the same molecule, the Potency [4] was “inactive”.
In the case of `COC(=O)c1ccc2nc(-c3cccc(Br)c3)c(Cc3ccsc3)n2c1`, the Potency [1] is reported as “inactive”, the Potency [2] is reported as “inactive” and the activity change, negative = inhibition [3] is reported as -25% [at 30.8 µM]. For the same molecule, the activation [4] was 17.8% [at 30.8 µM].
`COc1cc(C)c(S(=O)(=O)N2CCCC2)cc1C(C)C` was tested, and the Potency [1] was “inactive”, the Potency [2] was “inactive” and the activation [4] was 14.6% [at 30.8 µM].
In the case of `CCN1CCN(Cc2c(O)ccc3c2O/C(=C\C=C\c2ccccc2OC)C3=O)CC1`, the Potency [1] is reported as “inactive”, the activation [5] is reported as 5.66% [at 17.1 µM, percent relative to cAMP agonist control] and the Potency [6] is reported as “inactive”.
For `c1ccc(CNc2c(-c3cccc(SC4CCCCC4)c3)nc3ccccn23)cc1`, the Potency [1] was “inactive”, the Potency [2] was “inactive” and the activity change, negative = inhibition [3] was 4.85% [at 30.8 µM]. For the same molecule, the activation [4] was 4.1% [at 30.8 µM].
With `COc1ccc(/C(O)=C/c2nc3ccccc3n(-c3ccccc3)c2=O)cc1` the Potency [1] was “inactive”, the Potency [5] was 100 µM (active) and the Potency [6] was 75.7 µM (active). For the same molecule, the Potency [3] was “inactive”.
With `COc1ccc(N2C(=O)[C@H]3CCC=C[C@H]3[C@@H]2c2ccccc2Br)cc1` the Potency [1] was “inactive”, the Potency [2] was “inactive” and the Potency [4] was “inactive”.
`Cc1ccc(S(=O)(=O)N2[C@@H](c3ccc(C(C)(C)C)cc3)C(C(=O)O)=CC[C@H]2c2ccc(Cl)cc2)cc1` was tested, and the Potency [1] was 33.8 µM (active), the Potency [2] was “inactive” and the Potency [4] was “inactive”.
For `COc1ccc(OC)c(/C=C/c2nc3ccccc3nc2C)c1`, the Potency [1] was “inactive”, the Potency [5] was 79.3 µM (active) and the Potency [6] was “inactive”.
With `CCOC(=O)/C(C#N)=C/c1ccc(N2CCN(Cc3ccccc3)CC2)cc1` the Potency [1] was “inactive”, the activation [5] was 10.3% [at 17.1 µM, percent relative to cAMP agonist control] and the Potency [6] was “inactive”. It also gave an activity change, negative = inhibition [3] of 16.8% [at 30.8 µM].
In the case of `Cc1ccc2cccc(Oc3nnnn3-c3ccccc3)c2n1`, the Potency [1] is reported as “inactive”, the Potency [2] is reported as “inactive” and the Potency [3] is reported as “inactive”. For the same molecule, the Potency [4] was “inactive”.
In the case of `Fc1cc(F)cc(-c2c(-c3ccccc3)ncc3ccc(F)cc23)c1`, the Potency [1] is reported as “inactive”, the Potency [2] is reported as “inactive” and the Potency [4] is reported as “inactive”.
For `O=C(N/N=C/c1cc(Cl)cc([N+](=O)[O-])c1O)NC12CC3CC(CC(C3)C1)C2`, the Potency [1] was 10.7 µM (active), the Potency [5] was “inactive” and the Potency [6] was “inactive”. For the same molecule, the Potency [3] was “inactive”.
